Test results reported in the OligoGym collection.

Molecular target: PTBP2
Experiment: pooled miR-30 sensor sort-seq; sequence = guide strand
Details: shRNA
Also: reference of the scale not given here.

Row | Sequence | sensor-assay potency score (higher = more potent)
1 | TTTAATGTATTATCTGTCTTTA | -0.808
2 | TTCATTTAAATTGCTAACCAAC | -1.15
3 | TAGTTCGTCAGATCCTCTCTTC | 0.267
4 | TTAAAGTCAGATCTATTCCTAA | 0.0356
5 | TTATCTTCAATACAGCACCAAA | -1.15
6 | TTGCTAACCAACAGGACTGTAT | -0.182
7 | TGAACTAGCTAGACCAGTCTGC | 0.184
8 | TAGCTGTACAGTCTGATGTTTA | -0.892
9 | TTGGCTGTAACTACCATGCTGC | -0.376
10 | TTTAGTTCTTTGTGATTCGAGT | -0.551
11 | TAACCATAGTAATAGCTGCTTC | -0.782

Molecular target: PTGDR
Experiment: as above
Details: shRNA

Row | Sequence | sensor-assay potency score (higher = more potent)
12 | TACTGTTAAATCATACTCCTTG | 0.542
13 | TATCCTAACACACCTCTCCAAA | -1.13
14 | TACAGTGAGTCACACACTGGTT | -0.86
15 | TTTAAGACTTTTAACACTGGTT | -0.351
16 | TTTTTATGAATGTCCATCGTAT | -0.379
17 | TAAATTTCAAAAACAACTGTAT | -0.297
18 | TCTGCTTCTTCAGAGGTCCTGT | 0.273
19 | ATTAACTGGACAATTATCCTAA | 0.137
20 | TTGATTCCTACTGACACCCTTG | 0.657
21 | TTAGTGGAATTGCTGCACCGGC | -1.14
22 | TGTACTTACACATTGAAGGTAC | 0.268
23 | TAGGCAGCCAGCACCACCGGGC | -0.802

Molecular target: PTGDS
Experiment: as above
Details: shRNA

Row | Sequence | sensor-assay potency score (higher = more potent)
24 | TAGTCGGTCTCCACCACTGACA | -1.34
25 | TGAATTTCTCCTTTAACTCAGC | -0.751
26 | TACTGGTCGTAGTCGGTCTCCA | -0.484
27 | TTGGGCTGCACGGAGACCTGGG | -0.764
28 | AAGACAATGGTATCCTCTGTGA | -0.868
29 | TTCTCCTTTAACTCAGCCCTGG | -0.867
30 | TTGCACATGGACAACGCCGCCT | -0.424
31 | TTTTTCCTGAGGAAGGTGGAGG | -1
32 | TTATTGTGCAGGATGAAGCCTG | -0.188
33 | TCCGGTAGCTGTAGGAGCCGAG | -0.81
34 | TTTCTCCTTTAACTCAGCCCTG | -1.14

Molecular target: PTGFRN
Experiment: as above
Details: shRNA

Row | Sequence | sensor-assay potency score (higher = more potent)
35 | TTGGAGAAGACATCCTTGCTTT | -0.201
36 | TTAACCATTAAAAAGCTGCAGT | -0.442
37 | TATTTTAGCGTCCAGTCCCCGT | -1.12
38 | TTTAGTGTAACACACTTTGTTT | -0.905
39 | TTTTCTTGGATTTCCTGCCAGT | -0.278
